# Reference: PubChem BioAssay (NCATS)
# Unmarked numbers belong to inactive results. Records with an inconclusive call do not appear. Active and inactive are the calls of the source. Calls follow the shape of the dose curve; as a rule, active = well fitted curve in the direction sought with a large enough effect; inconclusive = small, poorly fitted or top-dose-only effect, or another doubt; inactive = no such curve, though single readings can be large; an effect the other way counts as inactive or inconclusive.
# Assay: MultiTox-Fluor Cytotoxicity Assay - LYMP1-002 - Dead Cells (AID 960); also: nearly all actives have a fitted effect of over 60% in size
# Conditions: LYMP1-002 lymphoblastoid cells, dead-cell protease fluorescence; series mostly up to 46.1 µM; cytotoxicity (dead cells): at the top concentration
# Outline: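 Human lymphoblastoid cells (LYMP1-002), 2500/well in complete medium, were exposed to compounds for 16 hr at 37 C. Dead-cell protease activity was read as bis-AAF-R110 fluorescence (Ex/Em 485/520), normalized to DMSO and 15 uM tetraoctylammonium bromide; AC50 from Hill fits.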
# Potency is read from the fitted curve at half-maximal effect.
SMILES,cytotoxicity (dead cells) [%],Potency
CO[C@H]1/C=C/O[C@@]2(C)Oc3c(C)c(O)c4c(O)c(c5c(c4c3C2=O)NC2(CCN(CC(C)C)CC2)N=5)=NC(=O)/C(C)=C\C=C\[C@H](C)[C@H](O)[C@@H](C)[C@@H](O)[C@@H](C)[C@H](OC(C)=O)[C@@H]1C,19.2,–
ClC1=C(Cl)C(Cl)(Cl)C(Cl)=C1Cl,37.4,–
CC(=O)Nc1ccc(C(=O)CCl)cc1,–,15.8 µM (active)
Nc1ccc2cc3ccccc3cc2c1,20.2,–
c1ccc2c(c1)-c1cccc3c1c-2cc1ccccc13,25.2,–
O=[N+]([O-])c1cc([N+](=O)[O-])c2ccc(S(=O)(=O)O)cc2c1O,16.6,–
Cc1cc(O)c(C(C)(C)C)cc1Sc1cc(C(C)(C)C)c(O)cc1C,–,31.6 µM (active)
C=CC(=O)OCCOCCOC(=O)C=C,–,25.1 µM (active)
Oc1ccc2cc(SSc3ccc4cc(O)ccc4c3)ccc2c1,-27.8,–
c1ccc2c(c1)ccc1cc3c(ccc4ccccc43)cc12,6.73,–
C/C=C1\C(=O)C[C@H]2[C@@H]3CCC4=CC(=O)CC[C@]4(C)[C@H]3CC[C@]12C,–,25.1 µM (active)
C=C(C)c1ccccc1,11,–
O=C1OC(O)C(C(Cl)Cl)=C1Cl (stereo not given),–,31.6 µM (active)

# Assay: MultiTox-Fluor Cytotoxicity Assay - LYMP1-003 - Dead Cells (AID 961); also: nearly all actives have a fitted effect of over 70% in size
# Conditions: LYMP1-003 lymphoblastoid cells, dead-cell protease fluorescence; series mostly up to 92.2 µM; cytotoxicity (dead cells): at the top concentration
# Outline: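 LYMP1-003 lymphoblastoid, 2500 cells/well, 5 hr settle then 16 hr cpd at 37 C; MultiTox-Fluor reagent 60 min RT; Ex/Em 485/520 dead-cell signal; norm. DMSO = 0%, 15 uM tetraoctylammonium bromide = 100%; Hill AC50.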
SMILES,cytotoxicity (dead cells) [%],Potency
Cc1cc(Nc2ccc(O)cc2)ccc1N,7.09,–
CN(C)c1ccc(C2(c3ccc(N(C)C)cc3)OC(=O)c3cc(N(C)C)ccc32)cc1,5.1,–
CO[C@H]1/C=C/O[C@@]2(C)Oc3c(C)c(O)c4c(O)c(c5c(c4c3C2=O)NC2(CCN(CC(C)C)CC2)N=5)=NC(=O)/C(C)=C\C=C\[C@H](C)[C@H](O)[C@@H](C)[C@@H](O)[C@@H](C)[C@H](OC(C)=O)[C@@H]1C,9.59,–
O=C(OCC(COC(=O)c1ccccc1)(COC(=O)c1ccccc1)COC(=O)c1ccccc1)c1ccccc1,-2.84,–
ClC1=C(Cl)C(Cl)(Cl)C(Cl)=C1Cl,-8.87,–
CC(=O)Nc1ccc(C(=O)CCl)cc1,–,25.1 µM (active)
Nc1ccc2cc3ccccc3cc2c1,3.29,–
c1ccc2c(c1)-c1cccc3c1c-2cc1ccccc13,-5.9,–
O=C=Nc1ccc(Cc2ccc(N=C=O)cc2)cc1,-11.3,–
O=[N+]([O-])c1cc([N+](=O)[O-])c2ccc(S(=O)(=O)O)cc2c1O,-10.5,–
Cc1cc(O)c(C(C)(C)C)cc1Sc1cc(C(C)(C)C)c(O)cc1C,–,31.6 µM (active)
CCC(C)Nc1ccc(NC(C)CC)cc1 (stereo not given),–,12.6 µM (active)
CNc1ccc(O)cc1,–,12.6 µM (active)
C=CC(=O)OCCOCCOC(=O)C=C,–,20 µM (active)
c1ccc2c(c1)ccc1cc3c(ccc4ccccc43)cc12,-11.5,–
C=C(C)c1ccccc1,-9.76,–
O=C1OC(O)C(C(Cl)Cl)=C1Cl (stereo not given),–,63.1 µM (active)
